Among the data in PubChem BioAssay (EPA / NIEHS) are outcome and AC50 values, retold here.

Each structure is given as a SMILES string. Records with an inconclusive call do not appear. Calls of active or inactive are those of the source. The calls were made as follows: active = hit-call score of the fitted dose curve at least 0.9, where 1 is the maximum; inconclusive = response in the unintended direction; inactive = score below 0.9.

Chain of rat Thyrotropin Releasing Hormone Receptor (TRH), Trhr (gene 25570) (Q01717 whole entry, looked up): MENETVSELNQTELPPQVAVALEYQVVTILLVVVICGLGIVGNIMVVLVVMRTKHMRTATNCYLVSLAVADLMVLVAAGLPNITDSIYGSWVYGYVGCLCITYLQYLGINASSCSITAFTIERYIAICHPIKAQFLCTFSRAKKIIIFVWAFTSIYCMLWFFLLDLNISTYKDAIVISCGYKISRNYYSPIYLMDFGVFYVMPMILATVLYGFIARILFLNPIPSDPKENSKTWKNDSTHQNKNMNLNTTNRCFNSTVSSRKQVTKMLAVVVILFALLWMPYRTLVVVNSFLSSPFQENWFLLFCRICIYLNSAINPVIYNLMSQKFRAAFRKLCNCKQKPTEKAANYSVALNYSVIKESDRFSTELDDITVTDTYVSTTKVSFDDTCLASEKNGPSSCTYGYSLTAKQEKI

This assay has as its target rat Thyrotropin Releasing Hormone Receptor (TRH), Trhr (gene 25570) (UniProt Q01717). Description: NVS_GPCR_rTRH: NovaScreen (NVS) G Protein-Coupled Receptor Assay for rat Thyrotropin Releasing Hormone Receptor (TRH) (AID 2283329).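 Also: hit means lower bound tracer signal versus DMSO baseline.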 On the procedure: NVS_GPCR_rTRH is a biochemical, single-readout assay that uses extracted gene-proteins from Rat forebrain membranes in a tissue-based cell-free assay. Measurements were taken 4 hours after chemical dosing in a 48-well plate.NVS_GPCR_rTRH is one of one assay component(s) measured or calculated from the NVS_GPCR_rTRH assay. It is designed to make measurements of radioligand binding, a form of binding reporter, as detected with scintillation counting signals by Filter-based radiodetection technology.Data from the assay component NVS_GPCR_rTRH was analyzed into 1 assay endpoint. This assay endpoint, NVS_GPCR_rTRH, was analyzed in the positive analysis fitting direction relative to DMSO as the negative control and baseline of activity. Using a type of binding reporter, loss-of-signal activity can be used to understand changes in the binding as they relate to the gene Trhr. Furthermore, this assay endpoint can be referred to as a primary readout, because the performed assay has only produced 1 assay endpoint. To generalize the intended target to other relatable targets, this assay endpoint is annotated to the gpcr intended target family, where the subfamily is rhodopsin-like receptor.
Binding assays used specific radioligands (tritiated, iodinated) with non-radioactive competitive displacement ligands in agonist or antagonist protocols (as indicated) and various reference compounds and inhibitors to titrate specific binding to receptors and transporters. Most enzyme assays (CYPs, kinases, phosphatases, proteases, HDACs) used recombinant protein and specific substrates (fluorescence mostly, some colorimetric and radioactive) and inhibitors, followed by a biochemical separation of substrate and product. All assays for the biochemical HTS were initially run in duplicate at a single concentration (10 uM for CYP450 assays and 25 uM for all others). […] Each assay was run with positive and negative controls, and concurrent controls on every plate. The follow-up (secondary) screen tested active chemical-pairs in concentration series, as well as a few additional assays not tested in the primary screen, some selected negative inactives, and several cases re-run in the concentration series for confirmatory purposes.
As for `Cc1cc(C(=C2C=CC(=Nc3ccc(S(=O)(=O)O)cc3)C=C2)c2ccc(Nc3ccc(S(=O)(=O)O)cc3)cc2)cc(S(=O)(=O)O)c1N`, the outcome was inactive. Regarding `CCCCCCC(C)(C)C(=O)O`, the compound was classed as inactive. Still for that read-out and setting: the result for `CS(=O)(=O)c1ccc([C@@H](CC2CCCC2)C(=O)Nc2cnccn2)cc1Cl` reads “inactive”; that for `COc1cc([N+](=O)[O-])ccc1N`, “inactive”; that for `CCc1ccccc1O`, “inactive”.

In the case of `CCCCc1ccc2ccccc2c1S(=O)(=O)O`, the result was inactive. Still for that read-out and setting: the result for `O=C(O)c1cccc(C(=O)O)n1` reads “inactive”; that for `NCCN`, “inactive”. Turning to `Cc1ccc(C)c(S(=O)(=O)O)c1`, the concentration at half-maximal activity (AC50) is 194 nM (active).

For `Cc1ccc(S(=O)(=O)O)cc1`, the AC50 is 167 nM (active).

For orientation: AC50 means the concentration at which the activity in the assay is half-maximal.
